Laboratory results as given in PubChem BioAssay (NCI).
The panel holds about 83,000 compounds, 20% with a hit somewhere; the sample as a whole holds those more often.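 Cells were grown in 96-well plates and exposed to the test compound at a single concentration for 48 hours; results are reported as percent growth, with values below 10 considered active.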 Values without a mark were called inactive. Activity calls are given as the source filed them.

What was measured:
Assay in all cases: NCI-60 one-dose screen, 48 h (100 = growth as untreated, 0 = no growth, -100 = all killed)
Details in all cases: 10 µM unless noted
SK-MEL-2 melanoma = tested on: SK-MEL-2 melanoma
EKVX NSCLC = tested on: EKVX NSCLC
SN12C renal = tested on: SN12C renal
UO-31 renal = tested on: UO-31 renal
TK-10 renal = tested on: TK-10 renal
ACHN renal = tested on: ACHN renal
CAKI-1 renal = tested on: CAKI-1 renal
A498 renal = tested on: A498 renal
CCRF-CEM leukemia = tested on: CCRF-CEM leukemia
MOLT-4 leukemia = tested on: MOLT-4 leukemia

Structure (SMILES) | growth (SK-MEL-2 melanoma) | growth (EKVX NSCLC) | growth (SN12C renal) | growth (UO-31 renal) | growth (TK-10 renal) | growth (ACHN renal) | growth (CAKI-1 renal) | growth (A498 renal) | growth (CCRF-CEM leukemia) | growth (MOLT-4 leukemia)
Cc1cccc(C)c1NC(=S)/N=C\c1c(O)[nH]c(=O)[nH]c1=O | 103% | 77.3% | 98.5% | 89.5% | 106% | 102% | 96.5% | 103% | 98.9% | 
O=C(O)CC1=CCCCC1 | 119% | 97.5% | 104% | 89.1% | 108% | 91.1% | 97.7% | 74.8% | 96.9% | 
CC(=O)Nc1ccc(/C=C2\SC(=S)N(/C=C(\C(C)=O)C(N)=O)C2=O)cc1 | 87.7% | 94.2% | 95.5% | 68.4% | 97.4% | 97.8% | 98.3% | 101% | 91.1% | 
CC(C)C(=O)OCCOc1ccc(C(C)(C)C)cc1 | 92.3% | 103% | 89.4% | 89.6% | 93.7% | 101% | 100% | 94.2% | 98.6% | 
Nc1nc(Cl)cc(Cl)n1 | 96% | 103% | 110% | 95.2% | 93.6% | 105% | 102% | 118% | 108% | 
O=C(O)C1CCCN1C(=O)OCc1ccccc1 (configuration not stated) | 94.7% | 117% | 103% | 80.9% | 106% | 109% | 94.6% | 108% | 112% | 
Cc1cc(CC(=O)NCCO)n(CCO)c(=O)c1 | 109% | 93.7% | 103% | 94.4% | 94.1% | 106% | 101% | 89.4% |  | 
CCN(Cc1ccc(Cl)c(Cl)c1)c1ccc2nc(N)nc(N)c2c1C | -78% (active) | -56.8% (active) | -75.6% (active) | -82.7% (active) | -84.3% (active) | -95.6% (active) | -67% (active) | -78.2% (active) | -5.59% (active) | -59.5% (active)
Cc1cc(Nc2ccc3c(c2)OCO3)c2cc3c(cc2n1)OCO3 | 22.5% | 44.9% | 47% | 28.5% | 59.7% | 50.9% | 19.5% | -1.69% (active) | -7.98% (active) | 35.8%
CC1(C)OC(=O)CC1=O | 90.9% | 96.8% | 105% | 92.9% | 87% | 101% | 90.4% | 88.9% | 89.3% | 85.1%
O=C(c1ccccc1O)N1CCCC1 | 92.9% | 97.5% | 102% | 91.9% | 96.5% | 94.4% | 94.8% | 91.9% | 100% | 98.6%
O=[n+]1ccn([O-])c2ccccc21 | 120% | 104% | 97.4% | 88.6% | 98.3% | 104% | 96.2% | 81% | 17.7% | 102%
O=C(c1cccc(C(=O)c2ccc3c4c(cccc24)C(=O)N(c2ccccc2)C3=O)c1)c1ccc2c3c(cccc13)C(=O)N(c1ccccc1)C2=O | 111% | 104% | 92.4% | 89.8% | 115% | 102% | 100% | 86.7% | 89.9% | 90.9%
O=C(N/N=C\c1ccc(Cl)cc1Cl)c1ccncc1 | 94.4% | 101% | 98.7% | 90.7% | 91.4% | 105% | 99% | 95.8% | 99.6% | 94.5%
O=Cc1c(O)c2ccccc2[nH]c1=O | 106% | 113% | 92.3% | 81.6% | 106% | 91.5% | 98.1% | 119% | 108% | 104%
CCOC(=O)/C(C)=C\c1ccc(OC)c(OC)c1 | 112% | 102% | 104% | 95.1% | 104% | 103% | 96.1% | 95.7% | 88.8% | 94.5%
O=C(NC(=S)N1CC=CCC1)c1ccccc1 | 84.4% | 111% | 88.4% | 87% | 94.5% | 94.3% | 105% | 93.1% | 121% | 94.2%
O=C(NC1CCCCC1)c1ccc(Cl)cc1 | 115% | 98.5% | 103% | 94.7% | 102% | 104% | 102% | 82.4% | 98.4% | 95.2%
COC1OC(CO)C(OC)C(O)C1O (configuration not stated) | 111% | 103% | 104% | 92.5% | 110% | 104% | 105% | 92.7% | 102% | 98.6%
COc1ccc(C(=O)C(=O)c2ccccc2)cc1 | 110% | 102% | 98.7% | 95.3% | 108% | 101% | 99.9% | 97.5% | -54.2% (active) | 101%
O=c1cc(C(F)(F)F)[nH]c(=S)[nH]1 | 111% | 95% | 95% | 87.3% | 97.7% | 108% | 88% | 139% | 119% | 105%
CCOP(=O)(OCC)/C(=C\N1C(=O)CC(=O)NC1=S)C(=O)OC | 118% | 98.9% | 101% | 90% | 112% | 99.5% | 97.4% | 87.7% | 103% | 100%
COC(=O)C1(CC(C)=O)NC(=S)NC(=O)C1C#N (configuration not stated) | 119% | 96.4% | 101% | 92.2% | 103% | 109% | 94.6% | 147% | 101% | 108%
CC1(c2ccccc2)CO1 (configuration not stated) | 107% | 111% | 107% | 85.8% | 102% | 102% | 107% | 131% | 97.7% | 99.6%
CCCc1cccc(CCC)c1NC(=O)Nc1cc(Cl)cc(Cl)c1 | 106% | 109% | 91% | 69.7% | 106% | 101% | 83.5% | 95.9% | 91.6% | 101%
CCNC(=O)OCCc1c2ccccc2nc2ccccc12 | 111% | 115% | 119% | 92.2% | 132% | 94.1% | 121% | 111% | 73.7% | 76.4%
COc1ccc(-c2csc(NC(=O)Nc3nc(-c4ccc(OC)cc4)cs3)n2)cc1 | 116% | 72.3% | 93.6% | 75.4% | 99.8% | 90.1% | 81.5% | 96.3% | 76% | 34.8%
Cc1ccc2[nH]c3ccccc3c2c1 | 109% | 108% | 109% | 91.3% | 106% | 110% | 97.3% | 82.5% | 92.8% | 94.4%
CC(C)Sc1ncnc2nc[nH]c12 | 108% | 94.7% | 96.7% | 95.9% | 116% | 99.6% | 101% | 59.3% | 111% | 146%
O=C(Nc1ccc([N+](=O)[O-])cc1)C(=O)Nc1ccc([N+](=O)[O-])cc1 | 97% | 103% | 102% | 89.1% | 98.5% | 107% | 98.1% | 100% | 101% | 101%
